{
  "source": "the supplement of paper PMC11732987",
  "about": "“Enantioselective OTUD7B fragment discovery through chemoproteomics screening and high-throughput optimisation” (Communications Chemistry, 2025)",
  "assay_in_all_cases": "log2 ratio of Biotin-Ahx-Ub-VS probe labelling (fragment/DMSO); higher = less target engagement (more negative = stronger competition), active = hit call of the paper (q ≤ 0.05, log2 ratio ≤ -1)",
  "conditions_in_all_cases": "compound concentration: 200 uM; treatment time: 3 h",
  "key": {"USP19": {"target": "T1, USP19 (UniProt O94966)", "T1 sequence (whole entry)": "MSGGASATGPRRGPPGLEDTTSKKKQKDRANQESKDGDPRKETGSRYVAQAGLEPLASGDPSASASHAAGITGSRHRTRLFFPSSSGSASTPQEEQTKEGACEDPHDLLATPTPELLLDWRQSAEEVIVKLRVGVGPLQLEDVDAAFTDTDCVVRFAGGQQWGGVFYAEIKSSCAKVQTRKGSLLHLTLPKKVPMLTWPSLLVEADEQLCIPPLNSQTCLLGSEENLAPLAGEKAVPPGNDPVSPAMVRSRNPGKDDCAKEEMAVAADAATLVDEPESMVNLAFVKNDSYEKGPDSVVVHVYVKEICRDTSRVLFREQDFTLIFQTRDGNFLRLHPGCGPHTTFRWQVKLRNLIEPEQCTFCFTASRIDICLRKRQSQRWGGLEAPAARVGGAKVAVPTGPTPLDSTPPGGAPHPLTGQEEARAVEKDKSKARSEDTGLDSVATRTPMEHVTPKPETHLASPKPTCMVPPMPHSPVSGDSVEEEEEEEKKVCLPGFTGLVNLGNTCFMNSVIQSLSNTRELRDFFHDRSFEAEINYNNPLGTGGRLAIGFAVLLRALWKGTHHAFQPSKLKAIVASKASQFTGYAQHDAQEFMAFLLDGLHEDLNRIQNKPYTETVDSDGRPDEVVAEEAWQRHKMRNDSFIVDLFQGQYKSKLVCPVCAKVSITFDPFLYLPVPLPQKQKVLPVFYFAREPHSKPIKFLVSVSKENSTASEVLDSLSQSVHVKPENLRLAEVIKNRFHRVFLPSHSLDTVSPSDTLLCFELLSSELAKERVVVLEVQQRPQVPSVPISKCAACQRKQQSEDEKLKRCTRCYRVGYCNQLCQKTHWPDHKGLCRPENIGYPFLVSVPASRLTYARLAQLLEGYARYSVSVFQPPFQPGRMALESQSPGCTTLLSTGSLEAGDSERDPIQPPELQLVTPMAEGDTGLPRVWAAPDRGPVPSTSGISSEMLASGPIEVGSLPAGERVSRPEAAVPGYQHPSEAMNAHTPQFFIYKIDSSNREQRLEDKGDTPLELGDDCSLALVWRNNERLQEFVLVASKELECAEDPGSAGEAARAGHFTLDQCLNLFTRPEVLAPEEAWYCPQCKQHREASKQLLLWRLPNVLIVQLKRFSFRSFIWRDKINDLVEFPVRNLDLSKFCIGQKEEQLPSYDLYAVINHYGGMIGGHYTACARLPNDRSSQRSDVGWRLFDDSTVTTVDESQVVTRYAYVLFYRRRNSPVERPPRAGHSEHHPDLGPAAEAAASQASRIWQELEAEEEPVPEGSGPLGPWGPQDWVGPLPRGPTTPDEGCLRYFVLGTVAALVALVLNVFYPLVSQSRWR", "summary_of_the_method": "(§1)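 Labelling with Biotin-Ahx-Ub-VS (0.5 µM final, 1 h) followed a 3 h triplicate treatment of HEK293T lysate (495 µg per sample, Tris/CHAPS/IGEPAL buffer with protease inhibitors) with fragment at 200 µM or vehicle. Labelled DUBs were NeutrAvidin-enriched, digested with LysC and trypsin, and run by diaPASEF LC-MS/MS. The values, average log2 fragment/vehicle ratios by unpaired t-test, come from global-median-normalised Spectronaut label-free quantities. Proteins with ≥2 unique peptides were used.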"}, "USP22": {"target": "T2, USP22 (UniProt Q9UPT9)", "T2 sequence (whole entry)": "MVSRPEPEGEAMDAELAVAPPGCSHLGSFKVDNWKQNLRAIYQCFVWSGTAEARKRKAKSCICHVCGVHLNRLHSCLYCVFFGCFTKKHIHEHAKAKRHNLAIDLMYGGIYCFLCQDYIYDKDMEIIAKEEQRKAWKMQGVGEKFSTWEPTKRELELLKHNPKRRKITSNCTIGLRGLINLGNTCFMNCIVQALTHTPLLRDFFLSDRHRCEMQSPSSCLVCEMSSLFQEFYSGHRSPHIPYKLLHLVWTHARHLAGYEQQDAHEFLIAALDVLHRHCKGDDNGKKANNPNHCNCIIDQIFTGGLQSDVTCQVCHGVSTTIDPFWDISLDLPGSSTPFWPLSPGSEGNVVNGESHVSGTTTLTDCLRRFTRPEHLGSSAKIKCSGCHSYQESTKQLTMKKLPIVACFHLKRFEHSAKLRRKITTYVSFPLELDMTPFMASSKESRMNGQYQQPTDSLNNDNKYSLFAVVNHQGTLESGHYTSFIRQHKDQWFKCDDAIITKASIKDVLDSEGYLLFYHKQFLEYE", "summary_of_the_method": "as §1"}, "USP24": {"target": "USP24 (UniProt Q9UPU5)", "sequence (Q9UPU5 whole entry)": "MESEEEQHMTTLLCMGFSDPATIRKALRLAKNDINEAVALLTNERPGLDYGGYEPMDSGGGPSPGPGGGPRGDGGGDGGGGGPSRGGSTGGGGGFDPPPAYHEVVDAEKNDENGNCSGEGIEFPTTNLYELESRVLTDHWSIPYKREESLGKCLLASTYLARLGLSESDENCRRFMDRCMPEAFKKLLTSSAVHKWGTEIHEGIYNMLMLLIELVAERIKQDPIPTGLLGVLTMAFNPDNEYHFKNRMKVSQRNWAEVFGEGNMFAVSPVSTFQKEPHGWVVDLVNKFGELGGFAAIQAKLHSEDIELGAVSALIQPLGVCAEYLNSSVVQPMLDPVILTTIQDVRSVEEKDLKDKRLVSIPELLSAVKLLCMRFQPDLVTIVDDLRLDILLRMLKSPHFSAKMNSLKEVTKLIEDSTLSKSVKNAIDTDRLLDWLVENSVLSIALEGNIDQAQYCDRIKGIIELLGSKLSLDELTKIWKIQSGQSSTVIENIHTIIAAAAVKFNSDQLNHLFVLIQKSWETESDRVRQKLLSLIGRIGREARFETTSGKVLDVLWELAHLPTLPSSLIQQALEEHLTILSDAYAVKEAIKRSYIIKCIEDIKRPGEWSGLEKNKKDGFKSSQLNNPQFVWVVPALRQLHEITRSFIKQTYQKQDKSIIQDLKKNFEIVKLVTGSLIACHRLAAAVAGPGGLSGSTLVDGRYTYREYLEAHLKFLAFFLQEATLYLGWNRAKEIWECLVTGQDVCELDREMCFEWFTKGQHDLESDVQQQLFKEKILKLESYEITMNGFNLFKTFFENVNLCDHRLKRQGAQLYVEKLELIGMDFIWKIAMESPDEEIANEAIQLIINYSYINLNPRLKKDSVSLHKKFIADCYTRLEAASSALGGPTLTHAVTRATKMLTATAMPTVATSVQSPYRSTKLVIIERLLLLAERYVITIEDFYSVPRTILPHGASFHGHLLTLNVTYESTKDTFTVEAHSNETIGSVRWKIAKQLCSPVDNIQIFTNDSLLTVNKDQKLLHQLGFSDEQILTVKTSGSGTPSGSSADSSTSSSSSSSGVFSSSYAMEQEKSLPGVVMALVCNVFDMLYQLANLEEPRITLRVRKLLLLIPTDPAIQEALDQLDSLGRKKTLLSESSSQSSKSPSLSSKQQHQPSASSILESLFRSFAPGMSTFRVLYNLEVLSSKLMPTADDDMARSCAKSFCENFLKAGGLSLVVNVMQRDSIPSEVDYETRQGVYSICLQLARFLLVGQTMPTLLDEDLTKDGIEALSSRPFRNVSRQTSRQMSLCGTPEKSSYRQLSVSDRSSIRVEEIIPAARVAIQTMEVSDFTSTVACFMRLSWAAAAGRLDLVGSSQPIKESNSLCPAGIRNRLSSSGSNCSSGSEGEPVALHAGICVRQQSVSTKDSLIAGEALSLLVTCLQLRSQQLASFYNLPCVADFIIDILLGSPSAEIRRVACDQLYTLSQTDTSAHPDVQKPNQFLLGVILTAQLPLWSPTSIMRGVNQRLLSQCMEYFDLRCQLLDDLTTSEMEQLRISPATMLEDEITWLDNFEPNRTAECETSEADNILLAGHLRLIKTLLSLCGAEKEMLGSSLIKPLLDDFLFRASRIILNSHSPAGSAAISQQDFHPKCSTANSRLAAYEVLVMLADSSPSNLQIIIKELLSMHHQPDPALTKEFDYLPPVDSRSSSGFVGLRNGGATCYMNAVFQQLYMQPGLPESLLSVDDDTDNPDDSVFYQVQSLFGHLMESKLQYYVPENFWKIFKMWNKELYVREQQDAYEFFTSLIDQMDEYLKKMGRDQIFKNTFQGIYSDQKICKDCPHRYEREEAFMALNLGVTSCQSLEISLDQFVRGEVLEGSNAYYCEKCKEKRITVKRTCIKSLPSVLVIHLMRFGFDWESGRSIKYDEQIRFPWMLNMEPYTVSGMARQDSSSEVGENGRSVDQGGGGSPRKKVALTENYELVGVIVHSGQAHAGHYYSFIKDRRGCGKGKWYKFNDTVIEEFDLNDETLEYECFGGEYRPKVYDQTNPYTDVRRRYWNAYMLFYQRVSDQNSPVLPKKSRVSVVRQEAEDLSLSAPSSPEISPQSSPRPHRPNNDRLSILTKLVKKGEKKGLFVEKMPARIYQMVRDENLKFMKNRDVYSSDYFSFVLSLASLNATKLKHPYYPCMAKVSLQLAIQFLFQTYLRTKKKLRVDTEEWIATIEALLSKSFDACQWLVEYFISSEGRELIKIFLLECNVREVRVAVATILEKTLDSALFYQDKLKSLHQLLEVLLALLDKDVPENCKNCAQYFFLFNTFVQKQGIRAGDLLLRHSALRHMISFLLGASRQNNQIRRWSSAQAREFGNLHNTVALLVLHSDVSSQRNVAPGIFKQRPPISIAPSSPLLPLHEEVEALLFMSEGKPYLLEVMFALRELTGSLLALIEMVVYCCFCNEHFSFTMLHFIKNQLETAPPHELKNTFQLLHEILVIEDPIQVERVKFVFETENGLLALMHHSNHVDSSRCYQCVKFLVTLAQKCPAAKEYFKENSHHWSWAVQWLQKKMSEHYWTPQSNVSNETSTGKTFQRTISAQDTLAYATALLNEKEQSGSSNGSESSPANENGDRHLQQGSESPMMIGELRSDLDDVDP", "summary_of_the_method": "as §1"}, "USP25": {"target": "T3, USP25 (UniProt Q9UHP3)", "T3 sequence (whole entry)": "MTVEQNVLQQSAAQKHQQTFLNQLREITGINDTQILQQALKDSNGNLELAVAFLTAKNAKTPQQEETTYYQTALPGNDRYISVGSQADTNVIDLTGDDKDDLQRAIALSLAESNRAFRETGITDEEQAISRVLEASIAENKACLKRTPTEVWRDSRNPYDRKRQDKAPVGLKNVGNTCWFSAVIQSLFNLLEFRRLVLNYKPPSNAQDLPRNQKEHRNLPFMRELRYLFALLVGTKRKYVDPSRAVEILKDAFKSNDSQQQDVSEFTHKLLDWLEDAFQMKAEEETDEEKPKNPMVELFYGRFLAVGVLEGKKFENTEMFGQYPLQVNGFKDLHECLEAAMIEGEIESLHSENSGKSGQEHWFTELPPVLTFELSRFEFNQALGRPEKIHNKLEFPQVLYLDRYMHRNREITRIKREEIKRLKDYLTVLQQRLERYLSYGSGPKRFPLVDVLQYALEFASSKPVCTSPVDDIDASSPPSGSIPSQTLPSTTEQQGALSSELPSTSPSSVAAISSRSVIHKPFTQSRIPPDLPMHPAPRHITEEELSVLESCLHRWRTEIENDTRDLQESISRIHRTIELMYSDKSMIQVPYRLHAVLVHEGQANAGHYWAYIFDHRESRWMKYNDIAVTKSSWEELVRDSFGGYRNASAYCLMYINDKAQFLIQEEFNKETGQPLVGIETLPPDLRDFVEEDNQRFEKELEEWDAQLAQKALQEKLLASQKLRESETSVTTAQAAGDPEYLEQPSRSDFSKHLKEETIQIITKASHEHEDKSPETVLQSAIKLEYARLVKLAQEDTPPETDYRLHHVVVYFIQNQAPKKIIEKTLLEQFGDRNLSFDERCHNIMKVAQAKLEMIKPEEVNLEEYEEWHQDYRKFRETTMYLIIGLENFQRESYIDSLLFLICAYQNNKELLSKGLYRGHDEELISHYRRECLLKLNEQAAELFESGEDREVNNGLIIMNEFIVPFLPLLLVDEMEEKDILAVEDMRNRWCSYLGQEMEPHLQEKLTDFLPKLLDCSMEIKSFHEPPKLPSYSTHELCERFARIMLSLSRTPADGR", "summary_of_the_method": "as §1"}, "USP28": {"target": "T4, USP28 (UniProt Q96RU2)", "T4 sequence (whole entry)": "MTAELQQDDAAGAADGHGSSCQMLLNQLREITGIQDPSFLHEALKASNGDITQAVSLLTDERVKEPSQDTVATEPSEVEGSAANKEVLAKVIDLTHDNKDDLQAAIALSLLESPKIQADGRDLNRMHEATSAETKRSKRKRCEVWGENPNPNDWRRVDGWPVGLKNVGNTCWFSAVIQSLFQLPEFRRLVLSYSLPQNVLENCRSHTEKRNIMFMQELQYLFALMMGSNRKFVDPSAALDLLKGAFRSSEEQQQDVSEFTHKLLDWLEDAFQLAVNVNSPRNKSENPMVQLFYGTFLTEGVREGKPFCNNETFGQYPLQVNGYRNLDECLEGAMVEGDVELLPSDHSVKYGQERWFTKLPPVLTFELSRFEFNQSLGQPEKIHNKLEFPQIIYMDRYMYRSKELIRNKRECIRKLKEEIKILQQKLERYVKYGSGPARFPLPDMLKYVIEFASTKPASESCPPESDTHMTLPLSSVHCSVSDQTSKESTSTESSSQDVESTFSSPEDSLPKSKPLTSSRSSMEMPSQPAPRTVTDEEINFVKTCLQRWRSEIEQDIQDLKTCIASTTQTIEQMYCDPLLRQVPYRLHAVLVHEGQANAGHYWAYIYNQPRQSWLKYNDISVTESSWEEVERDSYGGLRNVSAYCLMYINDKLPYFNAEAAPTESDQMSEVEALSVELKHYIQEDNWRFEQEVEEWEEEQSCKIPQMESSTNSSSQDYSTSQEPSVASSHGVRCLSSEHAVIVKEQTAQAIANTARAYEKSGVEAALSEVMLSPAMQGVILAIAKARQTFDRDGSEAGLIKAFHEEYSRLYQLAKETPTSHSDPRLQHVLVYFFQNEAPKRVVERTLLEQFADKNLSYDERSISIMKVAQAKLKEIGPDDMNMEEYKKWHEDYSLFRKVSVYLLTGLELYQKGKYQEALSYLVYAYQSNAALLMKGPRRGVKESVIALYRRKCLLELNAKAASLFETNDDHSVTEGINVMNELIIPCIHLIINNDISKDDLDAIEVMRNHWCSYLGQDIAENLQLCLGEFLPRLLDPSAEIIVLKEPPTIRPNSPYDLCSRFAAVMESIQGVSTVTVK", "summary_of_the_method": "as §1"}},
  "note": "Unmarked numbers belong to inactive results.",
  "data": [
    {"smiles": "O=C(CCl)Nc1ccc2c(c1)OC(F)(F)O2", "values": [
      {"measurement": "log2 ratio of Biotin-Ahx-Ub-VS probe labelling", "setting": "USP19", "value": -0.102},
      {"measurement": "log2 ratio of Biotin-Ahx-Ub-VS probe labelling", "setting": "USP22", "value": -0.358},
      {"measurement": "log2 ratio of Biotin-Ahx-Ub-VS probe labelling", "setting": "USP24", "value": "-1.19 (active)"},
      {"measurement": "log2 ratio of Biotin-Ahx-Ub-VS probe labelling", "setting": "USP25", "value": -0.541},
      {"measurement": "log2 ratio of Biotin-Ahx-Ub-VS probe labelling", "setting": "USP28", "value": "-1.3 (active)"}
    ]}
  ]
}
